The results in this text go back to PubChem BioAssay AID485317 (Broad Institute, 2010).

Out of some 290,000 compounds screened, about 11,000 (3.8%) were called active.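 Rule for the calls: active = mean replicate inhibition above about 79%, with every replicate also reaching it (limit read from the data); inconclusive = only one of the two criteria met; inactive = mean below limit and not every replicate reaching it.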 Only a selection was taken, and actives are over-represented in it overall.

This assay deals with FAD-linked sulfhydryl oxidase ALR (Homo sapiens) (UniProt P55789). Briefly: inhibitors of human ALR sulfhydryl oxidase, primary screen, biochemical, H2O2 detection, HRP-luminol luminescence, single point (AID 485317). As to conditions: purified ALR, DTT oxidation, stronger effect = higher value, concentration not given here.
Chain of FAD-linked sulfhydryl oxidase ALR (Homo sapiens) (P55789 whole entry, looked up): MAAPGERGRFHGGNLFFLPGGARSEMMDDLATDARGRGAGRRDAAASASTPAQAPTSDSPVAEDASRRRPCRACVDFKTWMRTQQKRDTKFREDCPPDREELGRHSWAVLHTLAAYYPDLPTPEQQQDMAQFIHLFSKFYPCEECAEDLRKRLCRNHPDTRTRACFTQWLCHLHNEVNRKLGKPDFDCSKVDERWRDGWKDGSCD
On to `COc1ccccc1-n1ccnc1SCC(=O)NC(C)(C)C`, for which the inhibition is 17.9% (inactive).

With `O=C(COc1ccc2c3c(c(=O)oc2c1)CCCC3)NCC(O)c1ccccc1` (stereo unspecified), the inhibition was -0.0443% (inactive).

In the case of `Nc1c(N(CCCO)C(=O)C2CCCC2)c(=O)[nH]c(=O)n1Cc1ccccc1`, the inhibition is 2.17% (inactive).

For `O=C(COC(=O)CCOc1ccccc1)Nc1cc(S(=O)(=O)N2CCCCC2)ccc1Cl`, the inhibition is 4.02% (inactive).

As for `COc1ccc([C@H]2CC(=O)C=C(c3ccc(CO)cc3)C2)cc1`, the inhibition is -0.829% (inactive).

For `CCCOC(=O)Nc1sc2c(c1C(=O)OCC)CCC2`, the inhibition was 46.6% (inactive).

On to `Cc1nc(C)c(-c2csc(NCCc3ccccc3)n2)s1`, for which the inhibition was 24% (inactive).

In the case of `CC(=O)Nc1ccc(NC(=O)C(NS(=O)(=O)c2ccc3c(c2)OCCO3)C(C)C)cc1` (stereo unspecified), the inhibition is 1.95% (inactive).

As for `Cc1ccc(C(=O)OCC(=O)N2CCCCCC2)cc1S(=O)(=O)N1CCOCC1`, the inhibition is -22.6% (inactive).

`CCCCCC(=O)N1CCN(S(=O)(=O)c2ccc3c(c2)OCCCO3)CC1`: the inhibition is 1.7% (inactive).

`COc1cc(N2C(=O)CSC2=S)cc(OC)c1OC`: the inhibition is 3.65% (inactive).

In the case of `Cc1cc(NC(=O)CCS(=O)(=O)c2ccc(F)cc2)no1`, the inhibition was -5.46% (inactive).

In the case of `CC(=O)Nc1ccc(C(=O)NNC(=O)CCCCC(=O)NNC(=O)c2ccc(NC(C)=O)cc2)cc1`, the inhibition is -0.231% (inactive).

Take `COc1cccc(NC(=O)NCc2ccc(F)cc2)c1`: the inhibition is -2.14% (inactive).

Turning to `Cc1ccc(-c2cc(C(=O)NC3CCN(Cc4ccccc4)CC3)c3ccccc3n2)cc1`, the inhibition was 1.58% (inactive).

As for `COc1ccccc1CNC(=O)COC(=O)c1cccs1`, the inhibition was 20.2% (inactive).

With `COc1cccc(CNC(=O)COC(=O)CN2C(=O)NC3(CCCCC3C)C2=O)c1` (stereo unspecified), the inhibition was 2.16% (inactive).

Turning to `Cc1cc(=O)[nH]c(N/N=C/c2ccc3c(c2)OCCO3)n1`, the inhibition was 17.8% (inactive).

In the case of `COc1ccc(-c2cc(C(=O)N(C)Cc3ccc(OC)c(OC)c3OC)c3ccccc3n2)cc1OC`, the inhibition is 0.485% (inactive).

Regarding `O=C(NNS(=O)(=O)c1c(F)cc(F)c(Cl)c1F)C12CC3CC(CC(C3)C1)C2`, the inhibition was -7.91% (inactive).

For the molecule `COc1ccc(S(=O)(=O)N2CCOC23CCN(S(=O)(=O)c2ccc([N+](=O)[O-])cc2)CC3)cc1`, the inhibition was 0.209% (inactive).

As for `COc1ccccc1N(CCOc1ccccc1)S(=O)(=O)c1ccccc1`, the inhibition is -0.946% (inactive).

Turning to `O=C1CCC/C=C/C[C@@H](CC(=O)N(CCO)Cc2ccccc2)C(=O)NC[C@H](c2ccccc2)O1`, the inhibition was 0.972% (inactive).

Regarding `CCn1c(CN2C(=O)CSc3ccccc32)n[nH]c1=S`, the inhibition was 91.7% (active).

As to `O=C(CSc1nc2ccccc2c(=O)n1CCCO)NC1CC1`, the inhibition is 0.869% (inactive).

As to `O=S(=O)(c1ccc(F)cc1)N1CCN=C1SCc1cccc(F)c1`, the inhibition is -6.25% (inactive).

As for `Cc1nc2nc(SCC(=O)Nc3cccc(F)c3)[nH]c2cc1Br`, the inhibition was -13.2% (inactive).

In the case of `COc1cc2c(-c3ccc4c(c3)OCO4)c(-c3ccsc3)oc(=O)c2cc1OC`, the inhibition is 0.568% (inactive).

Consider `COc1ccc(OCCCC(=O)Nc2cccc(S(=O)(=O)N3CCCCCC3)c2)cc1`, for which the inhibition is -4.87% (inactive).

As to `O=C(Nc1cccc(F)c1)c1cc(-c2ccco2)nc2ccccc12`, the inhibition is 5.76% (inactive).

For the molecule `COCCn1c(C)cc(C(=O)COC(=O)CNC(=O)c2ccco2)c1C`, the inhibition was 0.463% (inactive).

On to `O=C(OCC(=O)N1CCc2ccccc21)c1ccc([N+](=O)[O-])cc1`, for which the inhibition was -3.86% (inactive).

For the molecule `CC(=O)NC1C(OCc2ccccc2)OC(COC(C)=O)C(OC(C)=O)C1OC(C)=O` (stereo unspecified), the inhibition was -6.67% (inactive).

`O=C(O[C@@H]1[C@H](Cc2ccccc2)NS(=O)(=O)[C@H]2C[C@@H]3C=C[C@]12O3)c1ccccc1Br`: the inhibition was 6.25% (inactive).

Take `CC(C)c1nc(SCC(=O)Nc2cccc(C(=O)O)c2)c2c3c(sc2n1)CCCC3`: the inhibition was 98.2% (active).

`Cc1ccccc1NC(=O)CNc1ccccc1N1CCCCC1`: the inhibition was 87.1% (active).

Turning to `Cc1cccc(NC(=O)CSc2nc3[nH]ncc3c(=O)[nH]2)c1`, the inhibition is 1.74% (inactive).

Regarding `COc1cc(C(=O)NCc2nnc(SCC(=O)Nc3nc4ccc(C)cc4s3)o2)cc(OC)c1OC`, the inhibition is 96.6% (active).

In the case of `c1ccc2c(CSCc3nc4ccccc4[nH]3)cccc2c1`, the inhibition is 98.7% (active).

`OC(COCC1COc2ccccc2O1)CN1CCN(c2ccc(F)cc2)CC1` (stereo unspecified): the inhibition was 81.2% (active).

For `COc1cc(N=Cc2c(O)[nH]c3ccccc23)cc(OC)c1OC`, the inhibition was 96.6% (active).

As for `O=C(OCC(=O)N1CCCCCC1)c1ccc(Cl)nc1`, the inhibition is 8.08% (inactive).

On to `O=C(CCC(=O)c1cccs1)Nc1nc2ccccc2s1`, for which the inhibition is -15.5% (inactive).

Regarding `CSCC[C@H](NC(=O)N1CCn2c1nc1ccccc12)C(=O)NC1CCCCC1`, the inhibition was 98.2% (active).

For the molecule `Cc1ccc(OCc2n[nH]c(=S)n2-c2ccccc2)cc1`, the inhibition was 65.2% (inactive).

For `CCOc1ccc(CCNC(=O)COC(=O)c2c(OC)cccc2OC)cc1OCC`, the inhibition was -5.28% (inactive).

Regarding `COc1cccc2sc3cc(NCC[C@@H]4CCCN4C)ccc3c(=O)c12`, the inhibition is -1.66% (inactive).

Turning to `CCC(C)NC(=O)c1ccc(NC(=O)CC2SC(N3CCCCC3)=NC2=O)cc1` (stereo unspecified), the inhibition is -5.35% (inactive).

In the case of `Fc1ccc(N2CCN(Cc3cnc(Oc4ccc(Br)cc4)s3)CC2)cc1`, the inhibition is 1.01% (inactive).

Consider `COc1ccc(N2CCN(S(=O)(=O)c3cc4c5c(c3)C(C)C(=O)N5CCC4)CC2)cc1` (stereo unspecified), for which the inhibition is 22.9% (inactive).

With `CC(C)(C)Cc1nnc(NC(=O)c2cc(-c3ccccc3)nc3ccccc23)s1`, the inhibition is 3.63% (inactive).

Regarding `Cc1ccc(OCC(=O)N2CCN(S(=O)(=O)c3ccc(Cl)s3)CC2)cc1C`, the inhibition was -2.26% (inactive).

For the molecule `CCCCN(CC)CCCNC(=O)c1ccc(CSc2nc3ccncc3[nH]2)cc1`, the inhibition is 98.4% (active).

For the molecule `O=C1N[C@@H](c2ccccc2)COC(=O)[C@H](Cc2ccc(F)cc2)C/C=C\C[C@@H]1CC(=O)N(CCO)Cc1ccccc1`, the inhibition is -1.44% (inactive).

On to `Nc1scc(-c2ccncc2)c1Cl`, for which the inhibition was 98.8% (active).

As for `O=S(=O)(c1ccc(SCc2ccccc2)nc1)N1CCCCCC1`, the inhibition was -0.984% (inactive).

As to `Cn1cnnc1SCC(=O)Nc1ccc(N2CCOCC2)cc1`, the inhibition is 95.8% (active).

Turning to `CCN(CC(=O)Nc1c(F)cccc1F)C(=O)c1ccc(Sc2nncn2C)c([N+](=O)[O-])c1`, the inhibition is -9.3% (inactive).

For the molecule `CC1(C)CC[C@]2(C(=O)O)CC[C@]3(C)C(=CCC4[C@@]5(C)CC[C@H](O)C(C)(C)C5[C@H](O)C[C@]43C)[C@@H]2C1` (stereo partly specified), the inhibition is -9.76% (inactive).

For the molecule `COc1cccc(OC)c1C(=O)Nc1sc2c(c1C(N)=O)CCCC2`, the inhibition was -6.93% (inactive).

With `O=C(CSc1nnnn1-c1ccc2c(c1)CCC2)Nc1ccc2c(c1)OCCO2`, the inhibition was -26.1% (inactive).

Regarding `CC1O[C@H](OC2C(COC3OC(CO)C(O)[C@H](O)C3O)OC(OC3CC[C@]4(C)C(CC[C@@]5(C)[C@@H]4C=C[C@]46OC[C@@]7(CCC(C)(C)C[C@H]74)C(O)C[C@@]56C)C3(C)C)C(O)C2O)C(O)C(O)C1O` (stereo partly specified), the inhibition is -3.57% (inactive).

Turning to `N=c1c2c3c(sc2ncn1N)CCCC3`, the inhibition is -10.4% (inactive).

With `Cc1cccc(-c2nc(Nc3ccc(O)cc3)c3ccccc3n2)c1`, the inhibition was 6.09% (inactive).

`O=C(C[C@@H]1C/C=C\CCC(=O)OC[C@@H]2CCCN2C1=O)NCCO`: the inhibition was 2.95% (inactive).

Regarding `CC1CC(=O)Nc2ccccc2N1C(=O)COc1ccc2cc(Br)ccc2c1` (stereo unspecified), the inhibition was 12.2% (inactive).

On to `CCCCn1c(N)c(N(CC(C)C)C(=O)c2cccc(S(=O)(=O)N3CC(C)OC(C)C3)c2)c(=O)[nH]c1=O` (stereo unspecified), for which the inhibition is -2.1% (inactive).

Consider `CCn1nc(C(=O)NNC(=O)C2CSC3(C)CCC(=O)N23)c2ccccc2c1=O` (stereo unspecified), for which the inhibition is -0.847% (inactive).

`Cc1nc2ccc(C(=O)N/N=C/c3ccc(O)cc3)cc2[nH]1`: the inhibition was 99% (active).

In the case of `Cc1cc(C(=O)NNC(=O)c2ccccc2O)c(C)o1`, the inhibition was 1.52% (inactive).

`Cc1ccc(-n2[nH]c(C)c(/C=N/N3C(=O)c4cccc5cccc(c45)C3=O)c2=O)cc1`: the inhibition is -15.1% (inactive).

Regarding `COc1ccc(NC(=O)CN2C(=O)CSC2=O)cc1`, the inhibition was 21.6% (inactive).

Take `CCCCCCSc1ccc(-c2nc3ccc(Cl)cn3c2NCc2ccccc2)cc1`: the inhibition was -0.616% (inactive).

With `CS(=O)(=O)N(CC(=O)N1CCc2ccccc2C1)c1ccc(Br)cc1`, the inhibition was -3.9% (inactive).

In the case of `O=C1[C@H]2[C@@H](c3ccc(F)cc3)N3C(=O)N(c4ccc(C(F)(F)F)cc4)C(=O)[C@@]3(Cc3ccccc3)[C@H]2C(=O)N1C1CCCCC1`, the inhibition was 2.08% (inactive).

As to `COc1ccc(C(=O)Nc2cccc(NC(=O)c3ccc(OC)cc3OC)n2)c(OC)c1`, the inhibition was -5.93% (inactive).

Regarding `CC(=O)Nc1ccc(Nc2c3ccccc3nc3ccccc23)cc1`, the inhibition was 89.9% (active).

Regarding `C/C(=N\Nc1ncc(Cl)cc1Cl)c1cccs1`, the inhibition was 0.466% (inactive).

In the case of `CCOC(=O)c1sc2nc(CSCC(=O)OCc3ccc(C(=O)OC)o3)[nH]c(=O)c2c1C`, the inhibition is 91.5% (active).

For `CC(=O)Nc1ccc(S(=O)(=O)Nc2ccc(N3CCOCC3)c(F)c2)cc1`, the inhibition is 3.94% (inactive).

In the case of `COc1ccc(/C=C/C(=O)c2ccc(OC)cc2O)cc1`, the inhibition was -17.6% (inactive).

As to `Cc1ccc(/C=N/NC(=O)CSc2nc3ccccc3o2)cc1`, the inhibition is -3.09% (inactive).

Turning to `COc1ccc2sc(-c3ccc(S(C)(=O)=O)cc3)c(C#Cc3cncn3C)c2c1`, the inhibition was 1.35% (inactive).

As for `CCN(CCCNC(=O)CCn1c(=O)[nH]c2ccsc2c1=O)c1ccccc1`, the inhibition was 99.3% (active).

As for `COc1ccccc1NS(=O)(=O)c1ccc(C)c(C(=O)NNC(=O)c2csc(N3CCOCC3)n2)c1`, the inhibition was -6.78% (inactive).

Take `Cc1ccc(N2CCN(c3ccc(C)cc3)C2c2ccccn2)cc1`: the inhibition was 86.9% (active).

Usually inhibition stands for the change of the read-out against control, counted positive when it falls.
